Measurements as given in the supplement of paper PMC10338343.
± gives the standard deviation. In all, about 8,200 sequences were measured (“pre-steady-state target cleavage rate”: median about 0.024, highest 2% from about 1.3 on). The list comes from a sample in which the highest values are over-represented; it also holds similar and randomly drawn sequences.

System: MIWI (PIWIL1) piRISC loaded with L1MC piRNA (30 nt)
Experiment: pre-steady-state target cleavage rate (min^-1); MIWI and MILI are mouse PIWI proteins and EfPiwi is from a freshwater sponge; tags in brackets are library labels; higher = faster piRNA-guided slicing of the target
Details: guide: L1MC piRNA 5'p-UAACUAAAUACUAUGCAAGCUGUAGGUCCU
Summary of the method: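 Reactions were run for 0–8 or 0–960 min at 33 °C in HEPES–potassium acetate buffer, combining 1 nM active affinity-purified piRISC with one synthetic guide, […] transcribed, DNA-blocked target RNA library and, in some cases, 500 nM GTSF1 partner protein. Sequencing of uncleaved targets followed, with normalisation to depth and to weakly complementary targets. Three trials were pooled, k3 was capped at 0.0001 min^-1, and the pre-steady-state cleavage rate was taken from a burst-and-steady-state fit.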

[1] = auxiliary factor: 500 nM mouse GTSF1
[2] = auxiliary factor: none (no GTSF1)
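Further: 1 nM active piRISC with 0.1 nM target library at 33 °C single turnover.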

Sequence	pre-steady-state target cleavage rate [1]	pre-steady-state target cleavage rate [2]
AGGAGCUACAGCUUGCAUAGUAUUAAGUUA	0.783 ± 0.065	0.0457 ± 0.0092
UCGACCUACAGCUUGCAUGGUAUUUAGUUA	1.73 ± 0.084	0.0512 ± 0.011
UCGACCUACAGCAAGCAUAGUAUUUAGAAA	0.349 ± 0.041	
AGGUCCUACAGCUUGCUUAGUAUUUAGUUA	1.54 ± 0.069	0.0542 ± 0.011
AGGACCUACUGCUUGCAUAGUAUUUAGUUA	1.21 ± 0.049	0.0777 ± 0.012
UCCUGCUACAGCUUGCAUGGUAUUUAGUUA	1.2 ± 0.1	0.0413 ± 0.0095
AGGACGAUCAGCUUGCAUAGUAUUUAGUUA	1.43 ± 0.068	0.0865 ± 0.016
UCGACCUACAGCUUGCAUAGUAUUCUAGUUA	0.882 ± 0.094	0.0316 ± 0.0072
AGCACCUACAGCAUGCAUAGUAUUUAGUUA	1.02 ± 0.13	0.0663 ± 0.022
AGGACCGUACAGCUUGCAUAGUAUUUAGUUA	1.16 ± 0.061	0.0943 ± 0.019
UGCACCUACAGCUUGGAUAGUAUUUAGUUA	1.18 ± 0.065	0.05 ± 0.008
UCGACCUUCAGCUUGCAUAGUAUUUAGUUA	1.51 ± 0.047	0.0696 ± 0.012
UCCUCCUACAGCUUGCAUACUAUUAAGUUA	0.147 ± 0.022	0.00892 ± 0.0014
AGGACCUACAGGAUGCAUAGUAUUUAGUUA	1.06 ± 0.092	0.023 ± 0.0047
UCGACCAACUGCUUGCAUAGUAUUUAGUUA	1.43 ± 0.041	0.0724 ± 0.012
UCCUGGAACAGCUUGCUUUGUAUUUAGUUA	0.0971 ± 0.011	0.00848 ± 0.0027
UGGACCUACAGCUUGCAUAGUAUUUAGUUUA	1.56 ± 0.086	0.075 ± 0.014
AGGAGCUACAGGUUGCAUAGUAUUUAGUUA	1.17 ± 0.075	0.0502 ± 0.0084
UGGACCUACACCUUGGAUAGUAUUUAGUUA	0.815 ± 0.069	0.0418 ± 0.0063
AGGAGCCUACAGCUUGCAUAGUAUUUAGUUA	1.4 ± 0.072	0.0847 ± 0.013
UCGUGGUACAGCUUGCAUAGUAUUUAGUUA	1.23 ± 0.038	0.0818 ± 0.014
UGGACCUACAGCUUGCAUAGUAUAAACAAA	0.14 ± 0.028	
UCCACCUUCAGCUUGCAAAGUAUUUAGUUA	1.17 ± 0.038	0.0305 ± 0.0063
UCCUGCUACAGCUUGCUUAGUAUUUAGUAA	0.279 ± 0.023	0.0083 ± 0.002
UCCACCUACACCUUGCAUAGUAUUUACAAA	0.309 ± 0.053	0.00355 ± 0.0022
UCGACCGACAGCUUGCAUAGUAUUUAGUUA	1.41 ± 0.05	0.0741 ± 0.012
UGGACCUACAGCUUGCUUAGUAUUUAGUAA	1.03 ± 0.073	0.0335 ± 0.0097

Sequence	pre-steady-state target cleavage rate [1]	pre-steady-state target cleavage rate [2]
UCCUCCUACUGCUUGGAUAGUAUUUAGUUA	1.21 ± 0.04	0.0517 ± 0.0073
UCCUGGAUGAGCUAGCAUAGUAUUUAGAAA	0.124 ± 0.029	
UCGACCUACAGCUUGCAUAGUUAUUUAGUUA	0.0764 ± 0.016	0.00495 ± 0.0031
UCCUCCUACAGCUUGCAAAGUAUUUAGUUA	1.14 ± 0.039	0.0317 ± 0.0066
UCCUGGAUCCGCUUGCAUAGUAUUUAGUUA	0.927 ± 0.053	0.031 ± 0.0075
UCCUGCGUACAGCUUGCAUAGUAUUUAGUUA	1.33 ± 0.062	0.0785 ± 0.016
UGGACCUACAGCUUGCAUAGAAUUUUCAAA	0.239 ± 0.048	
AGGAGCAACAGCUUGCAUAGUAUUUAGUUA	1.67 ± 0.069	0.0907 ± 0.016
UCCUGGUAUCAGCUUGCAUAGUAUUUAGUUA	0.546 ± 0.06	0.062 ± 0.014
AGGUCCUACAGCUUGCAUAGUAUUUAGUUA	1.43 ± 0.054	0.111 ± 0.019
UGGACCUACAGCUUGCAUAUUAUUUAGUUA	1.71 ± 0.12	0.0442 ± 0.0088
UCCUGGUACAGCUUGCAUAGUUAUUAGUUA	0.115 ± 0.018	0.018 ± 0.0051
UCCUGGAACUCGUUGCAUAGUAUUUAGUAA	0.071 ± 0.011	0.00318 ± 0.0021
UCCUGCUACAGCUAGCAUAGUAUUUUCAAA	0.0744 ± 0.023	
AGGACCUACAGCUUGCAUAGUAAUUAGAAA	0.475 ± 0.071	0.00445 ± 0.0038
UCCACCUACAGCUUGCAUUCAAUUUAGUUA	0.0179 ± 0.0084	
AGGUCCUACAGCAUGCAUAGUAUUUAGUUA	1.33 ± 0.062	0.107 ± 0.026
AGGACCUACAGCUUGCAUAGAAUUUAGUUA	0.559 ± 0.044	0.0408 ± 0.011
UGCACCUACAGCUUGCAUUGUAUUUAGUUA	0.808 ± 0.057	0.0286 ± 0.0068
UCGACCUUGUGCUUGCAUAGUAUUUAGUUA	0.871 ± 0.038	0.0513 ± 0.0098
UCCUGCUACAGCGUGCAUAGUAUUUAGUUA	1.27 ± 0.074	0.0183 ± 0.005
AGGACGAUCAGCUUGCAUAGUAUUUAGUAA	1.02 ± 0.12	0.0692 ± 0.015
UCGACCUAGAGCUUGCUUAGUAUUUAGUUA	1.34 ± 0.048	0.0282 ± 0.0063
UCGACCUACAGCUUGACAUAGUAUUUAGUUA	0.952 ± 0.072	0.00438 ± 0.0026
AGGUCCUACAGCUUGCAAAGUAUUUAGUUA	1.35 ± 0.043	0.0532 ± 0.01
UCCUGGAACAGCUUGCAAAGUAUAUAGUUA	0.459 ± 0.037	0.0164 ± 0.0061
UCCUCCUACAGCUUGCAUAGUUUUUACAAA	0.185 ± 0.029	

Sequence	pre-steady-state target cleavage rate [1]	pre-steady-state target cleavage rate [2]
UCCUGGUACAGCUUGCAUGGUAUUUAGUUA	0.891 ± 0.058	0.0741 ± 0.018
UCCUGGAUGUGCUUGCAUAGUAUUUAGGUA	0.0938 ± 0.016	0.0113 ± 0.0031
UGGACCUACAGCUUGCUAAGUAUUUAGUUA	0.2 ± 0.022	0.00384 ± 0.002
UCCUGAUACAGCUUGCAUAGUAUUUAGUUA	1.15 ± 0.046	0.0816 ± 0.017
UCGACCUACAGCAUGCAUAGUAUUUAGAUA	0.538 ± 0.041	0.0119 ± 0.004
UCGACCUACAGCUUGCAUAGUAUUAUGUAA	0.228 ± 0.057	
UCCUGGAUGACGCUUGCAUAGUAUUUAGUUA	0.911 ± 0.059	0.0648 ± 0.0085
UGGAGCUACAGCUUGCAUAGUAUUUAGUUA	1.25 ± 0.045	0.0783 ± 0.012
UCGACCUACAGGUUGGAUAGUAUUUAGUUA	1.16 ± 0.11	0.0308 ± 0.0056
UCGAUCUACAGCUUGCAUAGUAUUUAGUUA	1.61 ± 0.05	0.072 ± 0.013
UCCUGGAUCAGCUUGCAAACUAUUUAGUUA	0.0815 ± 0.0098	0.00677 ± 0.003
UCCUGGUACAGCUUGCAAUGUAUUUAGAAA	0.0194 ± 0.0063	
UGGACCUUCAGCUUGCAUAGUAUUUAGUAA	1.07 ± 0.064	0.0524 ± 0.011
UCCUCCUACAGCUUGUAUAGUAUUUAGUUA	1.38 ± 0.042	0.0427 ± 0.008
UCCACCUACAGCUCUGCAUAGUAUUUAGUUA	0.862 ± 0.063	0.0214 ± 0.0048
UCGAUCCUACAGCUUGCAUAGUAUUUAGUUA	1.49 ± 0.042	0.0686 ± 0.013
UCCUCGAUCAGCUUGCAUAGUAUUUAGUAA	1.06 ± 0.048	0.04 ± 0.0086
AGGACCUACACCUUGGAUAGUAUUUAGUUA	0.817 ± 0.061	0.0497 ± 0.0086
UGGAUCUACAGCUUGCAUAGUAUUUAGUUA	1.57 ± 0.062	0.0958 ± 0.019
UCCACCUACAGCUUGCAUAGUAUUCUAGUUA	0.633 ± 0.067	0.0214 ± 0.0052
UGGAGCUACACCUUGCAUAGUAUUUAGUUA	1.12 ± 0.051	0.0597 ± 0.0097
UGGACCCUACAGCUUGCAUAGUAUUUAGUUA	1.42 ± 0.074	0.0808 ± 0.015
UGGAUCCUACAGCUUGCAUAGUAUUUAGUUA	1.37 ± 0.071	0.0869 ± 0.014
UGGCCCUACAGCUUGCAUAGUAUUUAGUUA	1.39 ± 0.11	0.0833 ± 0.015
UGGACCUACACUUGCAUAGUAUUUAGUUA	1.33 ± 0.082	0.045 ± 0.0091
